KB-3-1 tox – KB-3-1 parental cell cytotoxicity; KB-3-1 viability, CellTiter-Glo ATP luminescence, 72 h; Potency, µM (series often up to 46.1 µM), hits mostly cytotoxic; 400,000 tested, 1.4% active; note: % is set by controls: 0 for no effect and ±100 for the full control effect; nearly all actives have a fitted effect of over 60% in size
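Cytotoxicity in the drug-sensitive parental line KB-3-1 was scored as loss of CellTiter-Glo luminescence following 72 h incubation with compound. Values come from curve fitting of normalized concentration-response data.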
ELG1 DNA repair – inhibitors of ELG1-dependent DNA repair in HEK293T cells; HEK293T ELG1-luciferase reporter, luminescence, 16 h; DNA damage induced by 5-fluorouridine; Potency, µM (series often up to 46.1 µM), inactives show at the highest dose activity change, negative = inhibition, usual class: inhibitors; 330,000 tested, 2.3% active; AID 504467; note: % is set by controls: 0 for no effect and ±100 for the full control effect; nearly all actives have a fitted effect of over 55% in size
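5-Fluorouridine DNA damage + compound/DMSO, 2,000 cells/well, 16 h, 37 °C/5% CO2. ONE-Glo, 30 min RT, luminescence. Readout = decrease in reporter signal.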
KB-V1 MDR tox – KB-V1 MDR subline cytotoxicity | KB-V1 MDR cells viability, CellTiter-Glo, 72 h | Potency, µM (series often up to 46.1 µM), most hits filed as cytotoxic | 400,000 tested, 3.4% active | AID 1347076; note: % is set by controls: 0 for no effect and ±100 for the full control effect; nearly all actives have a fitted effect of over 60% in size
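Luminescent ATP read-out (CellTiter-Glo, 10 min) measures survival of drug-selected KB-V1 MDR cells after 72 h, 37 degrees C compound exposure. Medium: phenol-red-free DMEM, 10% FBS. Values from fitted concentration-response curves.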
MCF10A rereplic – induces DNA re-replication in MCF 10a normal breast cells; MCF 10A DNA re-replication, Hoechst nuclear intensity, 48 h; Potency, µM (doses to about 46.1 µM), for inactives: at the top dose activity, positive = re-replication, actives largely listed as activators; 350,000 tested, 2.9% active; note: % of control where 0% means no effect; nearly all actives have a fitted effect of over 50% in size
SW480 rerep – induces DNA re-replication in SW480 colon adenocarcinoma cells | AID 624297 | SW480 DNA re-replication, Hoechst DNA content imaging, 48 h | 340,000 tested, 1.8% active | Potency, µM (highest dose often 46.1 µM), inactives show top-dose re-replication activation, most hits filed as activators; note: % of control where 0% means no effect; nearly all actives have a fitted effect of over 55% in size
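Cells (250 per well) received 23 nL compound or DMSO by pin tool and were kept 48 hr at 37 C, 5% CO2. Nuclei were then stained with Hoechst for 40 min and scanned for DNA content.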
Numbers without * were called inactive; i = inactive; ? = inconclusive; nt = not tested or not shown; [ ] = dose if it differs, or a comment. This is a sample that favours compounds with a hit; in the whole collection about 8.2% have one here. Calls come from the whole dose curve; as a rule, active = well fitted curve in the direction sought with a large enough effect; inconclusive = small, poorly fitted or top-dose-only effect, or another doubt; inactive = no such curve, though single readings can be large; an effect the other way counts as inactive or inconclusive. Potency is the fitted concentration of half-maximal effect.

SMILES	KB-3-1 tox	ELG1 DNA repair	KB-V1 MDR tox	MCF10A rereplic	SW480 rerep
COC(=O)Cc1ccc(NC(=S)Nc2cccc(C)n2)cc1	?	?	20.6µM*	-7.2%	-8.2%
Cc1ccc2oc(C(=O)Nc3ccc(S(=O)(=O)Nc4ncccn4)cc3)cc(=O)c2c1	i	nt	i	nt	nt
COc1ccc(NCc2nnc(SCC(=O)Nc3nc(-c4ccccc4)cs3)n2-c2ccccc2)cc1	13µM*	11.4%	i	10.3µM*	?
CC1(C)Cc2c(C#N)c(SCCO)nc(N3CCOCC3)c2CO1	i	?	i	11.9%	-8.6%
Cc1ccc(NC(=O)CN(c2ccccc2)S(=O)(=O)N(C)C)cc1	i	-18.6%	14.6µM*	3.5%	-1.1%
CCn1c(NC(=O)c2ccc(F)cc2)c2ccccc2nc1=O	?	?	10.3µM*	22.8%	-10.7%
O=C1CC(N2CCCCCC2)C(=O)N1c1ccc2c(c1)OCO2 (centres undefined)	i	3.7%	i	14.6µM*	-0.6%
FC(F)(F)COc1ccc(-c2nnc(SCc3ccccc3)o2)cn1	i	?	i	0.7%	-11.5%
COc1ccccc1OCCn1c(=S)[nH]c2ccccc21	?	-16.2%	23.1µM*	?	?
O=C(Nc1ccncc1)c1cn(-c2ccccc2)nc1-c1cccs1	i	?	?	?	3.5%
NC(=O)COc1cc2oc(=O)c3c(c2cc1Cl)CCCC3	i	?	8.2µM*	-0.2%	-7.3%
Cc1cccc(NC(=S)NCc2ccc3c(c2)cc(C)n3C)c1C	?	25.9µM*	i	13µM*	?
C=C[C@@H]1c2cc(C)ccc2N(S(=O)(=O)c2ccc(C)cc2)[C@H](c2ccccc2)C1(C#N)S(=O)(=O)c1ccccc1 (some centres undefined)	i	?	i	?	4.0%
CCN(c1ccccc1)S(=O)(=O)c1ccc(Cl)c(NC(=O)Nc2ccc(Cl)cc2C#N)c1	?	-24.9%	?	?	?
Cc1cccc(NC(=O)C2CCN(S(=O)(=O)c3cccs3)CC2)n1	i	?	23.1µM*	2.6%	-1.3%
COc1ccc(C(=O)/C=C/c2cc(OC)c(O)c(OC)c2)c(F)c1	?	8.2µM*	?	?	27.1%
CCN(CC)CC(=O)c1c(C)n(C)c2ccc(OC)cc12	i	nt	?	nt	nt
C=C1C=C(C(F)F)n2ncc(C(=O)NCc3ccc(F)cc3)c2N1	i	nt	i	nt	nt
COc1cccc(NC(=S)NCc2ccc3c(c2)cc(C)n3C)c1	i	-19.7%	i	0.2%	4.6%
CC(=O)c1cccc(NS(=O)(=O)c2ccc3c(c2)oc(=O)n3C)c1	?	-17.7%	16.4µM*	1.3%	-2.9%
Cc1cc(C)cc(N(CC(=O)NCC2CCCO2)C(=O)CN2C(=O)COc3ccccc32)c1 (centres undefined)	i	-3.5%	13µM*	-1.1%	-0.2%
C#CCn1c(S(=O)(=O)Cc2ccc(C)cc2)nc(-c2ccccc2)c1-c1ccccc1	6.51µM*	21.8%	6.51µM*	27.4%	?
COc1cc(NC(=O)c2ccccc2)c(OC)cc1NC(=O)CN1C(=O)NC2(CCCCC2C)C1=O (centres undefined)	i	-21.0%	?	10.6%	2.6%
COC(=O)C1=CN(C2CC2)C=C(C(=O)OC)C1c1ccc(C(=O)OC)cc1	i	?	7.31µM*	?	4.0%
Cc1c(C(=O)Nc2cccc(-c3nc4ccccc4s3)c2)oc2ccccc12	i	nt	i	nt	nt
O=C(Nc1cccnc1)c1sc(Nc2ccccc2F)nc1-c1ccccc1	i	?	i	?	?
Cc1ccc2nc(NCc3ccccc3)[nH]c2c1	5.17µM*	?	5.8µM*	?	5.17µM*
CCN(c1ccccc1)S(=O)(=O)c1cc(C(=O)Nc2ccc(F)c(F)c2)ccc1F	i	20.6µM*	i	13µM*	?
O=C(NCc1ccco1)C(=O)NCC1OCCCN1S(=O)(=O)c1ccc(Cl)cc1 (centres undefined)	i	-8.3%	i	1.0%	-51.0%
O=C(NN=C(Cc1ccccc1)Cc1ccccc1)c1ccccc1O	i	?	?	11.6%	18.4µM*
